Hits are enriched below; roughly 3.4% of the tested compounds scored in any of these assays.
TEAD-YAP block: TEAD-YAP interaction inhibition. actives 1.4% (n = 640,000). HEK-TIYL cells, TEAD-Gal4/YAP UAS-luciferase luminescence. inhibition, % at 9.12 µM. AID 1259422; in the data active = inhibition above about 32%
MITF inh: inhibitors of human MITF | O75030 | AlphaScreen MITF homodimerization, bead proximity signal | inhibition, % at 2.6 µM | actives 0.91% (n = 650,000); in the data active = inhibition above about 50%
Target sequence (O75030 whole entry, looked up): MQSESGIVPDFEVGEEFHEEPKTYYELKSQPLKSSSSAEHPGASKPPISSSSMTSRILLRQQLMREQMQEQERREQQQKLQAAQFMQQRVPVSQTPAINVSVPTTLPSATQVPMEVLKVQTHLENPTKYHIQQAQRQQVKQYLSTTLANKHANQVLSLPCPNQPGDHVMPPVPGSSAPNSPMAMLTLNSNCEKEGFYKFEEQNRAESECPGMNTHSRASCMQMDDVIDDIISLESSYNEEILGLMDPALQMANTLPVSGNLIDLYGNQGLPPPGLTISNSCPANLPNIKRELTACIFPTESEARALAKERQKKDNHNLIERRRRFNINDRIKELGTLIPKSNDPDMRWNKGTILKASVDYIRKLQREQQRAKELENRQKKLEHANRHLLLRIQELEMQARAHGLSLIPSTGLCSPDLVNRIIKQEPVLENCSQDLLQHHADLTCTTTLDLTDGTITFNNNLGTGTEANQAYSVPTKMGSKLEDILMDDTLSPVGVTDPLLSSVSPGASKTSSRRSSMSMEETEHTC
FBW7 act: activators of human E3 ligase FBW7 | Q969H0 | AlphaScreen FBW7–phospho-cyclin E peptide binding, activator screen | normalized activity (activation), % at 26.1 µM | actives 0.13% (n = 650,000) | AID 1259310; in the data active = normalized activity above about 1.9%;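 also: purified mutant Fbw7 with reduced substrate affinity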
GPR151 ag: activates the human receptor GPR151 | Q8TDV0 | PathHunter beta-arrestin GPR151 cells, luminescence | activation, % at 11.2 µM | actives 1% (n = 650,000); in the data active = activation above about 4.9%
GPR151 confirm: human GPR151 activation, confirmation screen; GPR151 PathHunter beta-arrestin cells, luminescence, 90 min; % of EA-reagent control over plate median; 6,700 tested, under 10 active; shares compounds with GPR151 ag; activation, % at 11.2 µM; AID 1508609;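 active = mean percent activation across replicates above the confirmation screen cutoff of 4.91%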
GPR119 ag: GPR119 activation, counter-screen for GPR151 activators; GPR119 PathHunter beta-arrestin cells, luminescence, 90 min; 0 = compound-well median, 100 = enzyme-acceptor control; activation, % at 11.2 µM; actives 0.3% (n = 6,700); shares compounds with GPR151 ag; AID 1508611;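 active = mean percent activation in the counterscreen above 29.09%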;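 also: counterscreen on off-target GPR119 to flag nonselective hits from the GPR151 activator screen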
Hits are given with their value; – = inactive; · = not tested or not shown.

SMILES	TEAD-YAP block	MITF inh	FBW7 act	GPR151 ag	GPR151 confirm	GPR119 ag
COc1cccc(NS(=O)(=O)c2cc(C(=O)N3CCN(C)CC3)ccc2NCc2ccc(F)cc2)c1	–	–	–	–	·	·
Cc1cccc(CSc2nc(=O)n3ccccc3n2)c1	–	–	–	5.2	–	–
O=C(C1CCN(Cc2nc3ccccc3[nH]2)CC1)N1CCN(C2CCCCC2)CC1	–	–	–	–	·	·
CC(C)C(=O)Nc1nnc(SCc2ccc(Cl)cc2)s1	–	–	–	5.1	–	–
Cc1cnc(-n2ncc(C(=O)N(C)CCO)c2C2CC2)nc1-c1cccs1	–	–	–	–	·	·
C=CCn1c(CNC(=O)c2ccco2)nnc1SCC(=O)Nc1cccc(F)c1	–	–	–	7.3	–	–
CC(=O)N1CCOc2cc(S(=O)(=O)N3CCN(C)CC3)c(Cl)cc21	–	–	–	5.1	–	–
Cc1ccc(C2=NN3C(C2)c2ccccc2OC3c2ccc(OC(C)C)cc2)cc1 (centres undefined)	–	–	–	–	·	·
CCN1CCN(Cc2nc(N)nc(Nc3ccccc3)n2)CC1	–	–	–	6.1	–	–
N#CC1=C(N)Oc2n[nH]c(-c3cccc([N+](=O)[O-])c3)c2C1c1ccc(Cl)c(Cl)c1 (centres undefined)	–	–	–	7.9	–	–
COc1ccc(CN2C[C@@H]3C[C@@H](c4ccc5nonc5c4)N4CCC[C@@]34C2=O)cc1	–	–	–	5.4	–	–
FC(F)(F)c1cccc(CNc2cc(Nc3nccc4ccccc34)ncn2)c1	–	–	–	6.7	–	–
C/C(=N\Nc1ccccc1)c1no[n+]([O-])c1C	–	–	–	6.1	–	–
CCN(c1ccccc1)c1ncnc2c1cnn2C	–	–	–	5.0	–	–
COc1ccc(C2CC(c3cccs3)=NN2C(=O)CSc2nnc(CNC(=O)c3ccccc3)n2-c2cc(C)ccc2C)cc1 (centres undefined)	–	–	–	–	·	·
Cc1ccc(Oc2cccc(NC(=O)c3cccc4ccccc34)c2)nn1	–	–	–	5.6	–	–
COCCNc1cc(-c2ccncc2)nc(-c2ccccn2)n1	–	–	–	–	·	·
CCN(CC)C(=O)c1sc(NC(=S)NCc2ccco2)c(C(=O)OC)c1C	–	–	–	11.3	–	–
CC12C(=O)N(c3cc(Cl)ccc3O)C(=O)C1C1C=CC2C1 (centres undefined)	–	–	–	–	·	·
C=CCn1c(SCCCC)nc2sc3c(c2c1=O)CCCC3	–	–	–	–	·	·
Cc1nccc2[nH]c(=O)c(C(=O)NCCc3ccccc3)cc12	–	–	–	7.3	–	–
Cc1ccc(C(=O)O)cc1NC(=O)c1cccc([N+](=O)[O-])c1C	–	–	–	–	·	·
CCCCCCc1cc2c3c(c(=O)oc2cc1OCC(=O)C(C)(C)C)CCC3	–	–	–	–	·	·
Cn1cccc1/C=C1\Cc2ccccc2C1=O	–	–	–	–	·	·
COc1ccc(-c2cccc(C(=O)NCCN(C(C)C)C(C)C)n2)cc1	–	–	–	8.8	–	–
SMILES	TEAD-YAP block	MITF inh	FBW7 act	GPR151 ag	GPR151 confirm	GPR119 ag
Fc1ccc(Cn2nnnc2C(c2ccc3ncccc3c2)N2CCCC2)cc1 (centres undefined)	–	–	–	–	·	·
O=C(Nc1ccccn1)c1cc(-c2ccncc2)nc2ccc(Cl)cc12	–	–	–	–	·	·
COCCn1c(SCC(=O)N2CCCC2=O)nnc1-c1ccncc1	–	–	–	5.3	–	–
O=C(O)c1cccc(N2CCCC2=O)c1	–	–	–	5.4	–	–
O=C(Nc1nnc(S(=O)(=O)N2CCCCC2)s1)c1ccc(Cl)cc1	–	–	–	5.6	–	–
CCN(C(=O)Cn1cc(-c2ccc(C)cc2)c(N2CCOCC2)n1)c1ccccc1	–	–	–	–	·	·
O=C(CCCn1c(=O)oc2ccccc21)NNC(=O)COc1ccc(F)cc1	–	–	–	5.7	–	–
Cc1nc2c(c(=O)[nH]1)CN(C(=O)c1cccc(N3CCCCS3(=O)=O)c1)CC2	–	–	–	–	·	·
CCC(C)NC(=O)C1=CC(c2ccc(OC)c(OC)c2)=NS(=O)(=O)N1C (centres undefined)	–	–	–	–	·	·
CC(c1ccccc1)N1CC(C(=O)N2CCN(c3ccc(F)cc3)CC2)CC1=O (centres undefined)	–	–	–	5.2	–	–
COc1ccc(Nc2ncnc3c2c(-c2ccccc2)cn3-c2cccc(C)c2)cc1	–	–	–	–	·	·
Cc1cc(C)n(-c2cc(NCCNC(=O)C(C)(C)Oc3ccc(Cl)cc3)nc(C)n2)n1	–	–	–	8.6	–	–
O=S(=O)(c1cccc(S(=O)(=O)N2CCOCC2)c1)c1ccc(Cl)c(Cl)c1	–	–	–	5.5	–	–
CCOc1ccc(-c2nc(NC(C)=O)c3c(=O)oc4c(OC)cccc4c3n2)cc1	–	–	–	9.2	–	–
Cc1ccc(S(=O)(=O)NC(=O)C(C)O)cc1 (centres undefined)	–	–	–	–	·	·
CC(C)c1ccc(N(C)S(=O)(=O)c2ccc3[nH]cc(C(=O)NCCN4CCOCC4)c(=O)c3c2)cc1	–	–	–	5.1	–	–
O=C(COC(=O)c1cc(F)c(F)cc1Cl)Nc1ccc(F)cc1	–	–	–	–	·	·
Cc1ccc2occ(/C=C/C(=O)c3ccc(O)cc3)c(=O)c2c1	–	–	–	–	·	·
COc1ccc(C(=O)Nc2nnc(S(=O)(=O)N3c4ccc(C)cc4CC3C)s2)cc1 (centres undefined)	–	–	–	–	·	·
Fc1cccc(Nc2nc3ccc(Cl)cc3n3cnnc23)c1	–	–	–	–	·	·
O=C(CCC/C=C\C[C@@H]1[C@@H](/C=C/[C@@H](O)CCc2ccccc2)[C@H](O)C[C@@H]1O)NC(CO)CO	·	–	·	–	·	·
CCC(C)NC(=O)C(=O)Nc1ccccc1 (centres undefined)	–	–	–	–	·	·
COCCNCC(=O)N1c2ccccc2Sc2ccccc21	–	–	–	–	·	·
Oc1ccc(-c2csc(Nc3ccc(Cl)cc3)n2)cc1O	–	–	–	–	·	·
Cc1cc(=O)oc2c1ccc1oc(C(=O)c3ccc(Cl)cc3)c(C)c12	–	–	–	5.7	–	–
SMILES	TEAD-YAP block	MITF inh	FBW7 act	GPR151 ag	GPR151 confirm	GPR119 ag
CCOC(=O)CN(C)Cc1ccc(OC)cc1OC	–	–	–	–	·	·
Cc1cc(C)c2cc(C#N)c(SCC(=O)NC(C)(C)C)nc2c1	–	–	–	–	·	·
CCOC(=O)c1ccc(-n2c(C)c3cnc4nn(-c5ccccc5)c(=O)c-4cc3c2C)cc1	–	–	–	–	·	·
NC(=NCCC[C@H](N)C(=O)O)NO	–	–	–	5.5	–	–
Cc1ccc2c(c1)cc(CN(CCc1ccccc1)C(=O)N1CCOCC1)c1nnnn12	–	–	–	5.2	–	–
CC(C(=O)Nc1cccc([N+](=O)[O-])c1)N1C(=O)C2C3C=CC(C4CC34)C2C1=O (centres undefined)	–	–	–	8.6	–	–
